This passage reports activation results from PubChem BioAssay AID2796 (The Scripps Research Institute Molecular Screening Center, 2010).

The structures appear in SMILES notation. About 8,000 (2.5%) of roughly 320,000 compounds were called active. Shown is part of a subset that was picked to be rich in actives. Unmarked numbers belong to inactive results. Cut-off read from the data, not from the text of the source: active = activation above about 47%; inactive = the rest.

Aryl hydrocarbon receptor (Homo sapiens), sequence (P35869 whole entry, looked up): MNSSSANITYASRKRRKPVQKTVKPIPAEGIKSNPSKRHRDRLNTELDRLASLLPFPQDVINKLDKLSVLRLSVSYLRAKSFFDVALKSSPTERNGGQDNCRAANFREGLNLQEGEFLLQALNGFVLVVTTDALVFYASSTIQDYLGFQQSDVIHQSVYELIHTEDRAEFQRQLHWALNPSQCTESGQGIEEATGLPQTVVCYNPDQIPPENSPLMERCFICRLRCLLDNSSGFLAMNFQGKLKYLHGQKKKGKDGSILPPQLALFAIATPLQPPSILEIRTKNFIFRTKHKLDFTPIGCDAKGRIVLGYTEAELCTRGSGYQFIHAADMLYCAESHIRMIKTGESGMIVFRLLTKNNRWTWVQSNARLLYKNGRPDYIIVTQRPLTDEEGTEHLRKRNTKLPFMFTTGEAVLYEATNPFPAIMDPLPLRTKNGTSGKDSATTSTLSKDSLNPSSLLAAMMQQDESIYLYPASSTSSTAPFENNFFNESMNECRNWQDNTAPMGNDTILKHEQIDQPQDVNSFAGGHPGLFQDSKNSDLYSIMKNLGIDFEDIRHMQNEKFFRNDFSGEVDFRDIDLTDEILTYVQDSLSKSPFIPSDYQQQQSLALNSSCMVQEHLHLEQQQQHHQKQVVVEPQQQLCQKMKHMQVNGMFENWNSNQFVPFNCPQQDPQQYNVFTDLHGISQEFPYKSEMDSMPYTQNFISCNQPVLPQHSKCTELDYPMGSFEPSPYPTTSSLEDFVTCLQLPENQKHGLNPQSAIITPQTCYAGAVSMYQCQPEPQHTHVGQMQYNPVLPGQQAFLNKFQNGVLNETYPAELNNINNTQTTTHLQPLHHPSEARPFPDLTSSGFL

The test has as its target Aryl hydrocarbon receptor (Homo sapiens) (UniProt P35869). In words: AHR activators, primary screen, cell-based, luminescence, luciferase reporter, human (AID 2796).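 Note: 0% = vehicle wells and 100% = reference agonist.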 The settings on record: AHR-responsive luciferase reporter cells, at 5 µM, hits give high values. Background: Reporter assays use an easily measured gene product as a stand-in for the process of interest.
With `COc1ccc(Cl)cc1-n1c(=S)sc2c(=O)n(-c3ccc(F)cc3)c(SCC(=O)O)nc21`, the activation was 3.11%.
With `C/C(=N\Nc1nc(N2CCOCC2)nc(N2CCOCC2)n1)c1ccc([N+](=O)[O-])cc1` the figure was 0.4%; with `C=CCNC(=O)c1ccc2c3n(nc2c1)-c1ccc(C)cc1CO3`, -9.75%; with `c1ccc(-c2cc(-c3ccccc3)[nH]n2)cc1`, 65.1% (active).
With `COc1cc(C=NNC(=O)c2cccnc2)ccc1OC(=O)c1ccccc1F` the figure was 7.39%.
With `CCOC(=O)C1CCN(Cc2nnc(-c3cccc(Br)c3)o2)CC1` the figure was 1.14%; with `COc1ccc(N2CC(C(=O)NCCN3C(=O)S/C(=C\c4cccnc4)C3=O)CC2=O)c(OC)c1` (stereo unspecified), -0.14%; with `COn1c(-c2ccc(Cl)cc2Cl)nc2ncccc21`, 2.64%.
In the case of `COc1ccccc1C(=O)N(Cc1ccc(C)o1)C1CCS(=O)(=O)C1` (stereo unspecified), the activation was -1.67%.
With `CCCNC(=O)c1cnc(-c2ccccc2)nc1-c1ccccc1` the figure was 3.22%; with `COc1ccc(/C=C(\NC(=O)c2ccc(OC)c(OC)c2)C(=O)NCCc2c[nH]c3ccccc23)cc1`, 13.8%; with `O=C(Cc1c(F)cccc1Cl)Nc1ccc(-n2cnnn2)cc1`, 0.09%.
With `COCCCNc1nc2c(-c3cccc(C(F)(F)F)c3)nnn2c2ccccc12` the figure was 29%.
For `O=c1ccc2cc(S(=O)(=O)Nc3ccccc3F)ccc2o1`, the activation is -0.99%.
`COc1ccc2nc(NC(=O)NC3CCCCC3)sc2c1`: the activation is 5.23%.
With `CC(C)CNC(=O)C(=O)Nc1ccc(N(C)C)cc1`, the activation was 48% (active).
With `O=Cc1c(NCCc2cccc(F)c2)c2ccccc2[nH]c1=O` the figure was 1.73%.
Turning to `Cc1c2cnn(CC(=O)NCc3ccccn3)c(=O)c2c(C)n1Cc1ccc(Cl)cc1`, the activation is 1.4%.
With `O=C(CCN1C(=O)c2ccccc2C1=O)NCCCn1ccnc1` the figure was 6.16%; with `O=C(CCCCCN1C(=O)c2cccc3cccc(c23)C1=O)NCc1ccco1`, 76.8% (active); with `COC(=O)c1[nH]c2cccc(C)c2c1NC(=O)CN1CCCc2ccccc21`, 26.4%.
`CC(=O)N1CSCC1C(=O)O` (stereo unspecified): the activation was 0.15%.
With `Cc1cc(C(=O)COc2ccccc2[N+](=O)[O-])c(C)n1-c1cccc(S(=O)(=O)N2CCOCC2)c1` the figure was 10.1%.
With `COCCSc1nnc(NC(=O)CCS(=O)(=O)Cc2ccccc2)s1` the figure was 22.7%; with `Cn1nc(-c2ccccc2)c2cc([N+](=O)[O-])ccc21`, 67.7% (active); with `Cc1cccc(N=C2SC(C)CN2C(=O)CN2C(=O)NC3(CCCC3)C2=O)c1` (stereo unspecified), 2.39%.
With `CC(C)N(C(=O)CSc1nnc(NC2CC2)s1)c1ccccc1` the figure was 7.53%; with `CC1(C)CC(CC(=O)O)C(=O)O1` (stereo unspecified), -2.54%; with `CCOC(=O)CCP(=O)(O)C(O)(c1ccccc1)c1ccccc1`, -2.52%.
Turning to `O=C(CN1C(=O)NC2(CCCCCC2)C1=O)Nc1ccc([N+](=O)[O-])cc1`, the activation is -2.64%.
With `COc1ccccc1C(=O)Nn1c(-c2cccs2)nc2ccccc2c1=O` the figure was 13.9%; with `O=C1Nc2ccc(Br)cc2/C1=N/N=C/C1=C(N2CCOCC2)C(=C\c2ccccc2)/CC1`, 22.3%; with `COc1ccc(OC)c(N=Cc2c(O)[nH]c3ccccc23)c1`, 54.3% (active).
With `CC(C)NS(=O)(=O)c1ccc(NC(=O)c2cccnc2)cc1` the figure was 0.76%; with `CCOc1cc2[nH]c(=S)n(CCN3CCCCC3C)c(=O)c2cc1OCC` (stereo unspecified), 7.8%.
With `Fc1ccccc1-c1cc2cc3c(cc2cn1)OCO3` the figure was 77.2% (active); with `Cc1ccc(SCC2=NNC(=O)C2)cc1`, -1.28%.
Take `Cc1ccc(C(=O)N2CCN(S(=O)(=O)N3CCOCC3)CC2)cc1`: the activation was 4.12%.
With `CC(c1ccco1)N(C(=O)COc1ccccc1[N+](=O)[O-])c1ccccn1` (stereo unspecified) the figure was 1.97%; with `N#Cc1ccccc1NC(=O)c1ccc2c(c1)OCO2`, 32.1%.
With `NC(=O)C1=C[C@@H](c2csc3ccccc23)C[C@@H](OCc2ccc(CO)cc2)O1` the figure was -0.11%; with `O=C(CNC(=O)Cc1ccccc1)NCC(=O)OCC(=O)c1ccccc1Cl`, 22.1%.
As for `Cc1cc(C(=O)NNS(=O)(=O)c2ccccc2C(F)(F)F)nn1C(C)(C)C`, the activation is 33.2%.
With `CCN(c1ccccc1)S(=O)(=O)c1ccc(C(=O)Nc2ccccc2OC)cc1` the figure was 1.62%.
With `CC(NC(=O)COC(=O)Cn1cc(C(F)(F)F)ccc1=O)c1ccccc1` (stereo unspecified) the figure was -0.22%.
Turning to `NC(=S)N/N=C/c1coc2cc(Cl)ccc2c1=O`, the activation was 60.2% (active).
With `CCC(CC)c1nnc(NC(=O)/C=C/c2ccco2)s1` the figure was 46.2%; with `COc1ccc(C(=O)N2CCN(c3ccc(C(C)=O)cc3F)CC2)cc1S(=O)(=O)NC1CC1`, 2.09%.
With `Cn1c(=O)c(Sc2ccc(Cl)cc2)c(O)c2ccccc21` the figure was 6.8%; with `COc1ccc(NC(=O)CSc2nnc(C3CC3)n2C)cc1S(=O)(=O)N1CCCCC1`, -0.33%; with `O=C(/C(=C/c1cccc(Cl)c1)c1nc2ccccc2[nH]1)c1ccccc1`, 44.8%.
With `Cc1ccc(NC(=O)CSc2cccc3cccnc23)c(C)c1` the figure was 10.7%; with `Cc1nn(Cc2ccc(Cl)cc2)c(Cl)c1/C=N/NC(=O)c1cccnc1`, 96.6% (active); with `COc1cc2ccccc2cc1C(=O)Nc1nc(C)c(C(C)=O)s1`, 6.6%.
Regarding `Cc1nn(-c2ccccc2)c(C)c1/C=N/NC(=O)CSc1nc2ccccc2c(=O)n1-c1ccccc1`, the activation was 1.64%.
With `C/C(=N/NC(=O)c1ccncc1)c1ccc2c(c1)OCO2`, the activation was 24.8%.
With `Nc1[nH][nH]c(=O)c1N=Nc1ccc2c(c1)OCO2` the figure was 96.5% (active); with `O=S(=O)(Nc1ccc(Oc2ncccn2)c(Cl)c1)c1ccc(F)cc1`, -0.48%.
Turning to `CN(C)S(=O)(=O)c1ccc(NC(=O)COC(=O)c2n[nH]c3ccccc23)cc1`, the activation is 6.56%.
On to `COc1ccc(S(=O)(=O)NC(C)c2ccccc2)cc1C(=O)N1CCCCC1` (stereo unspecified), for which the activation was 2.64%.
With `Cc1nnc(SCC(=O)Nc2cccc(N)c2)n1-c1ccccc1` the figure was 7.29%; with `C[C@H](CO)N1C[C@H](C)[C@@H](CN(C)S(=O)(=O)c2ccc(F)cc2)Oc2c(NC(=O)Nc3ccccc3)cccc2C1=O`, 0.64%.
With `COc1ccc(-c2sc3ccc(OC)cc3c2C#Cc2ccccn2)cc1` the figure was 70.4% (active); with `Cn1c(NC(=O)c2ccccc2)nc2ccccc21`, 76.5% (active); with `O=c1oc2c(Cl)cc(Cl)cc2cc1-c1nnc(Nc2ccccc2F)s1`, 10.5%.
With `COc1ccccc1NC(=O)c1cc(Cl)nnc1Cl` the figure was 17.1%; with `O=C(Nc1ccccc1)c1ccc2c(c1)OCCCO2`, -1.81%.
With `O=C(COc1ccc(Br)cc1F)NCC1(N2CCCCC2)CCCCC1`, the activation is -0.81%.
Turning to `O=C(Cc1ccccc1)NNC(=O)C1CCN(c2ncccn2)CC1`, the activation was 0.76%.
Turning to `COc1cc(OC)c(N2CC(C(=O)Nc3cc(Cl)ccc3N3CCOCC3)CC2=O)cc1Cl` (stereo unspecified), the activation is -0.04%.
With `CCCc1c(C(=O)Nc2ccc(F)cc2)cnn1-c1ccccc1` the figure was 69.9% (active); with `O=C(Nc1ccc(Br)c2cccnc12)c1ccc(Cn2cc([N+](=O)[O-])cn2)o1`, 52% (active).
With `[O-][N+]12CCCCC1CCCC2CO` (stereo unspecified) the figure was -0.51%; with `CC1=NN(C(N)=S)C(=O)C1N=Nc1cc(Cl)ccc1Cl` (stereo unspecified), 11.5%.
With `CCCNC(=O)c1ccc(N2CCC3(CC2)CC(c2cccc(Br)c2)=NO3)c(NC(=O)c2ccco2)c1` the figure was -6.12%; with `Cc1ccccc1OCCC(=O)OCC(=O)NC(C)c1ccccc1` (stereo unspecified), -2.01%.
`CCOC(=O)C1=C(C)N=C2c3ccccc3C(=O)C2C1c1ccc(Br)cc1` (stereo unspecified): the activation is 3.41%.
In the case of `Cn1c(=O)c2c(nc(N3CCOCC3)n2CCNC2=NCCC2)n(C)c1=O`, the activation was -1.68%.
As to `Nc1c(C(=O)c2cccs2)sc2nsc(SCCN3CCCCC3)c12`, the activation is 25.2%.
Take `CC(=O)Nc1cccc(-c2nc3ccccc3s2)c1C`: the activation is -9.79%.
With `COc1ccc(CCNC(=O)CCNS(=O)(=O)c2cc(Br)cnc2N)cc1OC` the figure was -0.76%.
With `CCCN(CC1CC1)C(=S)NC(=O)c1ccccc1Br` the figure was 0.93%; with `c1ccc(-c2nccc(-c3ccc(-n4cnc5ccccc54)cc3)n2)nc1`, -6.06%; with `COc1ccc(Cl)cc1NC(=O)CN(C)C(=O)CCCc1c[nH]c2ccccc12`, 51.8% (active).
In the case of `Cc1cc(S(=O)(=O)Nc2ccc(C(=O)NCC(c3ccco3)N3CCCC3)cc2)ccc1F` (stereo unspecified), the activation was 2.37%.
As to `CCCNC(=O)N1CCC(c2ccc3c(c2)OCO3)CC1`, the activation was 1.31%.
With `O=C(Nc1cccc(S(=O)(=O)N2CCCCC2)c1)c1cncc(Br)c1` the figure was 17.9%; with `CCOCCCN(C)C1CCN(C(=O)c2oc3ccccc3c2NC(=O)COc2cccc(C)c2)CC1`, -0.33%; with `COc1cc(C2OC(c3cc(OC)c(OC)c(OC)c3)C(C)C2C)cc(OC)c1OC` (stereo unspecified), 3.59%.
With `CCOc1ncccc1C(=O)NNC(=O)c1cccc(S(=O)(=O)Nc2ccccc2OC)c1` the figure was -1.36%.
With `COc1ccc(NC(=O)c2cc([N+](=O)[O-])ccc2NC(=O)CNC2CCCCC2C)c(OC)c1` (stereo unspecified) the figure was 47.4% (active); with `CCOc1ccccc1NC(=O)CCS(=O)(=O)c1cccc2nsnc12`, 11.7%; with `Cc1ccc2nc(/C(C#N)=C\c3ccc(OC(=O)c4cccs4)cc3)[nH]c2c1`, 80.8% (active).
`Cc1cc(=O)n2[nH]c(-c3sccc3-n3c(C)ccc3C)cc2n1`: the activation is 10%.
On to `Oc1ccc(-c2[nH]ncc2-c2nc3ccccc3s2)c(O)c1`, for which the activation was 48.9% (active).
With `COCCCn1c(SCc2cccc(OC)c2)nc2cc(OC)c(OC)cc2c1=N` the figure was 11.1%.
